The test system of assay [1] is XIP peptide (Xip251-270) binding. Put plainly: small-molecule binders of XIP peptide, primary screen, biochemical, small-molecule microarray, fluorescence 635/667 nm, 0.1 µg/mL protein (AID 1182). The conditions noted are these: fluorescent protein binding, 635 nm, higher = more signal, called active from +8 up or from −8 down.
The test system of a further assay is XIP peptide (Xip251-270). Put plainly: small-molecule binders of XIP peptide, primary screen, biochemical, small-molecule microarray, fluorescence 635/667 nm, 0.5 µg/mL protein (AID 1183). The conditions noted are these: small-molecule microarray binding, fluorescence 635 nm; higher = more signal.
A short description of assay [2]: Plasmodium falciparum growth inhibition, primary screen, strain 3D7, DAPI fluorescence, 100 nL (AID 1184).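 Further: parasites grown inside human red blood cells in medium with human serum.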 The conditions noted are these: P. falciparum 3D7 growth, 3 d, higher = more signal.
In assay [3] the target is Homeobox protein Hox-A13 (Mus musculus) (UniProt Q62424). Put plainly: inhibitors of HoxA13-DNA binding, primary screen, biochemical, fluorescence polarization, labeled oligonucleotide (AID 1185). The conditions noted are these: 15 min, higher = more signal, called active from +8 up or from −8 down. A general note: In fluorescence polarisation assays a small probe gives low polarisation when free and higher when bound to something large.
Homeobox protein Hox-A13 (Mus musculus), sequence (Q62424 whole entry, looked up): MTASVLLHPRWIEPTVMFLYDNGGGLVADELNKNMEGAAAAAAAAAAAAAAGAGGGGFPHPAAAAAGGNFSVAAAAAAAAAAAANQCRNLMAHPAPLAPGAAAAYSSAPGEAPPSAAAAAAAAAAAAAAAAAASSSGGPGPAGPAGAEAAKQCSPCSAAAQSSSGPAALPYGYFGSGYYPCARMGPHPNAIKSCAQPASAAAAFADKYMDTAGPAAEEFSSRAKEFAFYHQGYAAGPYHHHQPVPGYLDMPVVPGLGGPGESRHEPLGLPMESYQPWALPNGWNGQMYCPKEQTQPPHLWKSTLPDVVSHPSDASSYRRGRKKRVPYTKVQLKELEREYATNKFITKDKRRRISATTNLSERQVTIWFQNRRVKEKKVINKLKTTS

The nature of assay [4]: inhibitors of hydroxyurea-induced Chk1 phosphorylation, primary screen, imaging, HeLa, phospho-Chk1 antibody, percent positive cells (AID 1186). The conditions noted are these: hydroxyurea-induced phospho-Chk1 immunofluorescence imaging, higher = more signal.
Assay [5] can be described thus: inhibitors of hydroxyurea-induced Chk1 phosphorylation, primary screen, imaging, HeLa, phospho-Chk1 nuclear intensity (AID 1187). The conditions noted are these: hydroxyurea-induced phospho-Chk1 immunofluorescence imaging, higher = more signal.

Where “and” joins values, the source holds several entries; their conditions need not be identical. Identical values can stand only once. Calls of active or inactive are those of the source. Unless noted, how the calls were made is not given here.

As for `CCN1C(=O)[C@H]2[C@H]3[C@H](O)[C@H](O)CC(=NOC)[C@@H]3CC[C@H]2C1=O`, the composite z-score in assay [1] is -0.397 (inactive); in the assay on XIP peptide (Xip251-270), 0.774. For the same compound, the z-score in assay [2] was 0.638; in assay [3], 1.98 (inactive).

As for `COCn1c2ccccc2c2nnc(C(C)=O)nc21`, the composite z-score is -0.0478 (inactive) and 0.199 (inactive) in assay [1]; -0.392 and -0.333 in the assay on XIP peptide (Xip251-270). Besides, the z-score in assay [2] was -1.12 and -1.29; in assay [3], 0.732 (inactive) and 0.896 (inactive).

Regarding `CC(C)N1CC=CC23O[C@@H]4C=CCCOC(=O)C4[C@H]2C(=O)N(C(C)CO)[C@@H]3C1=O` (some centres undefined), the composite z-score in assay [1] is 1.78 (inactive) and 0.425 (inactive); with XIP peptide (Xip251-270), 0.716 and -0.58. Also, the z-score was -0.819 and -0.728 in assay [2]; -3.49 (inactive) and -4.21 (inactive) in assay [3]; -0.161 (inactive) and -0.496 (inactive) in assay [4]; -0.309 (inactive) and -0.538 (inactive) in assay [5].

Regarding `C=CCN(C(=O)C1N(C(C)(C)CO)C(=O)C2C(C(=O)O)C3C=CC21O3)c1ccc(OC)cc1` (centres undefined), the composite z-score in assay [1] is 0.382 (inactive) and -0.0838 (inactive); in the assay on XIP peptide (Xip251-270), -0.383 and -1.8. For the same compound, the z-score was -0.445 and 0.004 in assay [2]; -1.43 (inactive) and 0.701 (inactive) in assay [3]; 2.27 (inactive) and 0.407 (inactive) in assay [4]; 1.44 (inactive) and 0.526 (inactive) in assay [5].

On to `C=CCN(Cc1ccccc1)C(=O)C1N(C(C)(C)CO)C(=O)C2C(C(=O)O)C3C=CC21O3` (centres undefined), for which the composite z-score in assay [1] was 0.102 (inactive) and -0.207 (inactive); with XIP peptide (Xip251-270) it was 0.234 and -0.526. Moreover, the z-score in assay [2] was 0.379 and -0.247; in assay [3], -0.255 (inactive) and -0.187 (inactive); in assay [4], -0.401 (inactive) and -0.113 (inactive); in assay [5], -0.326 (inactive) and -0.297 (inactive).

For the compound `CC(CO)N1C(=O)[C@@H]2C3C(=O)OCCC=C[C@H]3OC23C=CCN(CCN2CCOCC2)C(=O)[C@@H]13` (some centres undefined), the composite z-score is -0.163 (inactive) and 0.286 (inactive) in assay [1]; -0.0259 and 0.321 in the assay on XIP peptide (Xip251-270). The z-score is -0.195 and 0.513 in assay [2]; -6.39 (inactive) and -7.63 (inactive) in assay [3]; 0.079 (inactive) and 0.456 (inactive) in assay [4]; -0.204 (inactive) and 0.371 (inactive) in assay [5].

For the compound `C=CCN(C(=O)C(c1cccs1)N(C(=O)/C=C\C(=O)O)c1c(Cl)cccc1CO)C(C)(C)C` (centres undefined), the composite z-score in assay [1] was -0.0516 (inactive) and 0.0403 (inactive); in the assay with XIP peptide (Xip251-270) it was 0.689 and -1.16. Further, the z-score in assay [2] is 1.83 and 1.67; in assay [3], 0.131 (inactive) and -0.43 (inactive); in assay [4] it was 0.221 (inactive) and 0.501 (inactive); in assay [5] it was 0.711 (inactive) and 0.634 (inactive).

As to `C=C[C@H](OC)[C@@H](O)c1ccc(OCCO)cc1`, the composite z-score in assay [1] is 0.632 (inactive) and -0.235 (inactive); with XIP peptide (Xip251-270) it was -1.15 and -0.537. For the same compound, the z-score in assay [2] was 0.0026 and 0.809; in assay [3] it was -0.791 (inactive) and -0.187 (inactive); in assay [4] it was 0.228 (inactive) and 0.524 (inactive); in assay [5], 0.0287 (inactive) and 0.865 (inactive).

For `C=CCN(CCCC)C(=O)C1N(c2c(Cl)cccc2CO)C(=O)C2C(C(=O)O)C3C=CC21O3` (centres undefined), the composite z-score was -0.523 (inactive) and -0.356 (inactive) in assay [1]; 0.222 and 0.152 in the assay on XIP peptide (Xip251-270). In addition, the z-score in assay [2] was -1.23 and -1.7; in assay [3] it was -1.12 (inactive) and -1.43 (inactive); in assay [4], 0.304 (inactive) and -0.273 (inactive); in assay [5] it was 0.151 (inactive) and 0.131 (inactive).

As for `O=C1NC(=O)C2C1C=CC(C(O)c1ccc([N+](=O)[O-])cc1)N2Nc1ccc(Cl)cc1Cl` (centres undefined), the composite z-score in assay [1] was 0.376 (inactive) and 0.385 (inactive); in the assay with XIP peptide (Xip251-270), 0.762 and 0.163. Further, the z-score was 0.698 and 0.664 in assay [2]; -5.8 (inactive) in assay [3]; -0.85 (inactive) and -0.665 (inactive) in assay [4]; -1.15 (inactive) and -0.297 (inactive) in assay [5].

Consider `C=C[C@@H](OC)[C@H](O)c1ccc(OCCO)cc1`, for which the composite z-score was 0.602 (inactive) and -0.746 (inactive) in assay [1]; 0.524 and 0.496 with XIP peptide (Xip251-270). In addition, the z-score was -0.748 and 0.0067 in assay [2]; -0.717 (inactive) and -0.113 (inactive) in assay [3]; -0.949 (inactive) and -0.429 (inactive) in assay [4]; 0.0246 (inactive) and 0.283 (inactive) in assay [5].

As for `CC[C@@H]1C(Sc2ccccc2)C(C(=O)O)[C@H](c2ccc(C)cc2)N1S(=O)(=O)c1ccc(C)cc1` (some centres undefined), the composite z-score in assay [1] was 1.07 (inactive) and -0.215 (inactive); in the assay on XIP peptide (Xip251-270), 0.278 and 0.605. The z-score in assay [2] is -0.606 and 0.251; in assay [3], -5.66 (inactive) and -4.34 (inactive); in assay [4] it was -0.114 (inactive) and -0.912 (inactive); in assay [5] it was -0.369 (inactive) and -0.714 (inactive).

For `C=CCN(C(=O)C1N(CCCCCCO)C(=O)C2C(C(=O)O)C3C=CC21O3)c1ccc(OC)cc1` (centres undefined), the composite z-score is 1.14 (inactive) and 1.15 (inactive) in assay [1]; -2.27 and -0.654 in the assay with XIP peptide (Xip251-270). Moreover, the z-score is -0.424 and 0.0379 in assay [2]; -1.08 (inactive) and -0.0174 (inactive) in assay [3]; -0.598 (inactive) and -0.471 (inactive) in assay [4]; -0.451 (inactive) and -0.198 (inactive) in assay [5].
